Results: PubChem BioAssay (NCATS)
Results filed as inconclusive are left out. Where a call stands in place of a potency, no number is given. Active and inactive are the calls of the source. The call rests on the fitted dose curve; in most records, active means well fitted cell-killing curve with a large enough effect; inconclusive means small, poorly fitted or top-dose-only effect, or effect the other way; inactive means no such curve, though single readings can be large or run the other way.

test: qHTS of pediatric cancer cell lines to identify multiple opportunities for drug repurposing: Confirmatory screen for Saos-2 cells (AID 1347127); conditions: Saos-2 osteosarcoma cell viability; series mostly up to 45.9 µM; further: nearly all actives have a fitted effect of over 60% in size
Description: Drug repurposing or repositioning has been offered as a strategy for drug development in oncology programs. This approach has special potential for childhood cancers and other rare or orphan diseases, where the expected return on new drug development has been a disincentive to pharmaceuticals.
In this project we exploit the poly-pharmacology of drugs to discover new indications via phenotypic screening of a panel of 19 well-characterized cell lines derived from solid tumors seen in children and adolescents. The goal is to identify approved drugs with previously unrecognized anticancer properties that has the potential to reveal new mechanisms and biological processes involved in carcinogenesis or drug resistance. We employed a titration-based paradigm (quantitative high-throughput screening or qHTS), where all compounds were tested at multiple concentrations for their effect on cell viability. Concentration-response curves (CRCs) were derived directly from the primary screen, and both potency and efficacy values were used to identify compounds with robust bioactivity profiles. We screened the NIH Chemical Genomics Center (NCGC) Pharmaceutical Collection (NPC) and Mechanism Interrogation Plate (MIPE) small molecule collections of approved and investigational compounds against these cell lines; and measured metabolically active cells after 48 hours of compound treatment as a proxy for cell viability.
Assay Submitter: Nathalia J. Martinez, National Center for Advancing Translational Sciences, National Institutes of Health, Rockville, MD, USA; email: natalia.martinez@nih.gov
[1] Shen, M et al. Quantitative high-throughput phenotypic screening of pediatric cancer cell lines identifies multiple opportunities for drug repurposing. Oncotarget 2017 Dec 19;9(4):4758-4772. PMID 29435139.
The cells were obtained from University of North Carolina (UNC), Pediatric Preclinical Testing Program (PPT), and Coriell Institute (CI).
qHTS cell viability assay:
Cells were assayed in growth media at a density of 500-1,000 cells/well. Five microliters of cells were dispensed into 1,536-well, white, solid-bottom, TC-treated plates (Greiner Bio One) using a multidrop dispenser and incubated at 37 degrees C, 5% CO2, under a humidified atmosphere for 5 hours. Twenty-three nanoliters of compounds and controls (neutral control DMSO or positive control bortezomib at final concentration of 2.3 µM) were subsequently transferred by Kalypsys pintool. For primary screens, the MIPE collection was tested at 11-point dilutions (final concentrations range from 0.78 nM to 46 µM) and the NPC collection at 8-point dilutions (final concentrations range from 0.59 nM to 46 µM). Compounds tested in follow-up screens were assayed at 11-point dilutions. Cells were incubated for 48 hours, followed by addition of 3 µL of CellTiter-Glo (Promega). After a 15 min incubation at room temperature, samples were analyzed for luminescence intensity using a ViewLux High-throughput CCD imager equipped with clear filters.
Potency means the concentration at half of the fitted maximal effect.

Row | SMILES | Potency
1 | CCc1cc2cc(OC)c(OC)cc2c(Cc2ccccc2)n1 | inactive
2 | CCC1(c2cnc[nH]2)Cc2ccccc2C1 | 9.27 µM (active)
3 | CCCC(=O)O[C@]1(C(=O)COC(=O)CC)CC[C@H]2[C@@H]3CCC4=CC(=O)CC[C@]4(C)[C@H]3[C@@H](O)C[C@@]21C | inactive
4 | C[C@]12CCC(=O)C=C1CC[C@@H]1[C@@H]2[C@@H](O)C[C@@]2(C)[C@H]1CC[C@]2(O)C(=O)COC(=O)CCC(=O)O | inactive
5 | CO[C@@H]1[C@@H](OC)[C@H](C)[C@@](O)(CC(=O)O)O[C@H]1[C@H](C)[C@H]1O[C@@]2(CC[C@@](C)([C@H]3CC[C@@](C)([C@@H]4O[C@@H]([C@H]5O[C@](C)(O)[C@H](C)C[C@@H]5C)C[C@@H]4OC4C[C@H](OC)[C@@H](OC)[C@H](C)O4)O3)O2)C[C@H](O)[C@H]1C (stereo not given in full) | 1.17 µM (active)
6 | CCCC(=O)O[C@]1(C(=O)CCl)[C@@H](C)C[C@H]2[C@@H]3CCC4=CC(=O)C=C[C@]4(C)[C@@]3(F)C(=O)C[C@@]21C | inactive
7 | CC(=O)OCC(=O)[C@@]1(O)[C@H](OC(C)=O)C[C@H]2[C@@H]3CCC4=CC(=O)C=C[C@]4(C)[C@@]3(F)[C@@H](O)C[C@@]21C | inactive
8 | Cc1cc(OCCOCC[N+](C)(C)Cc2ccccc2)ccc1C(C)(C)CC(C)(C)C | 7.37 µM (active)
9 | N=C(N)c1ccc(OCCCOc2ccc(C(=N)N)cc2)cc1 | inactive
10 | CN(C)CCN(Cc1ccsc1)c1ccccn1 | inactive
11 | C[C@H]1C[C@H]2[C@@H]3CCC4=CC(=O)C=C[C@]4(C)[C@H]3C(=O)C[C@]2(C)[C@@]1(O)C(=O)CO | 3.69 µM (active)
12 | CCC1=C[C@@H]2CN(C1)Cc1c([nH]c3ccccc13)[C@@](C(=O)OC)(c1cc3c(cc1OC)N(C)[C@H]1[C@@](O)(C(=O)OC)[C@H](OC(C)=O)[C@]4(CC)C=CCN5CC[C@]31[C@@H]54)C2 | 0.0185 µM (active)
13 | CC(=O)[C@@]1(O)CC[C@H]2[C@@H]3C[C@H](C)C4=CC(=O)CC[C@]4(C)[C@H]3CC[C@@]21C | inactive
14 | CC(C)(C)CC(=O)OCC(=O)[C@@]1(O)CC[C@H]2[C@@H]3CCC4=CC(=O)C=C[C@]4(C)[C@H]3[C@@H](O)C[C@@]21C | inactive
15 | COc1c(C)c2c(c(O)c1C/C=C(\C)CCC(=O)OCCN1CCOCC1)C(=O)OC2 | inactive
16 | CCN(CC)CC(=O)OCC(=O)[C@@]1(O)CC[C@H]2[C@@H]3CCC4=CC(=O)CC[C@]4(C)[C@H]3[C@@H](O)C[C@@]21C | inactive
17 | CC(C)=CCC/C(C)=C/CC/C(C)=C/C(=O)OCC(=O)[C@@]1(O)CC[C@H]2[C@@H]3CCC4=CC(=O)C=C[C@]4(C)[C@H]3[C@@H](O)C[C@@]21C | 18.5 µM (active)
18 | CC[C@@]1(O)C(=O)OCc2c1cc1n(c2=O)Cc2c-1nc1ccccc1c2/C=N/OC(C)(C)C | 0.0165 µM (active)
19 | CC(=O)O[C@@H]1C(=O)O[C@@H]2[C@H]1OC(=O)[C@@H]2OC(C)=O | inactive
20 | Cc1ccc(C(=O)Oc2ccc(C(O)CNC(C)(C)C)cc2OC(=O)c2ccc(C)cc2)cc1 (stereo not given) | inactive
